Test results reported in ChEMBL document CHEMBL4513216, “Probing the Open Global Health Chemical Diversity Library for Multistage-Active Starting Points for Next-Generation Antimalarials” (ACS Infect Dis, 2020).
The whole screen tested about 68,000 compounds, of which about 2,700 (4%) showed an effect of 50% or more. The entries come from a sample that favours strong results as a whole.

These compounds were tested on Plasmodium berghei (assay: Screen against P. berghei liver stage (PbLuc), transformed with Luciferase, at 2uM). Details: tested at 2 uM.
Type: functional, HepG2
Work on `Cc1ccc(C(=O)NCc2ccc(N(C)C)cc2)cn1` yielded an INHIBITION of 8.73%.
`CC(C)N1[C@H](CN2CCCC2)C[C@@H]2CN(Cc3ccoc3)CC[C@@H]21` gave an INHIBITION of 1.92%.
With `Cn1nnnc1SC1CCCN(c2cccc(F)c2)C1=O` (stereo not given) the INHIBITION was 14.65%.
Work on `O=C(c1cscn1)N1CCC2(CN(Cc3ccncc3)C2)C1` yielded an INHIBITION of 55.66%.
`CN(c1ccc(F)cc1)S(=O)(=O)c1cc2c(c(C(=O)O)c1)OCCO2` gave an INHIBITION of 26.75%.
With `Cc1cc(C(=O)N2CCn3cc(CN4CCOCC4)nc3C2)no1` the INHIBITION was 22.68%.
`CNC(=O)C(C)(C)N1CCC[C@H]1C(=O)NC1CC1` showed an INHIBITION of 24.91%.
In the case of `Cc1nccn1C1CCCN(C(=O)c2cccc(S(C)(=O)=O)c2)C1` (stereo not given), the INHIBITION is reported as 5.72%.
For `CCc1n[nH]c(C(=O)NCCn2ccc(C)n2)c1C`, the INHIBITION was 16.87%.
`CCN1CCN(C2CCN(Cc3noc(C)n3)CC2)C1=O` showed an INHIBITION of 62.13%.
`CN1C[C@@H](n2cnc(-c3ccccc3)c2-c2nccn2C)C[C@H]1C(=O)O` was tested, and the INHIBITION was 28.07%.
`Cc1ncsc1C(=O)NC1CCN(CCC(=O)Nc2ccccc2)CC1` gave an INHIBITION of 1.02%.
`COc1cccc(CC(=O)N2CCc3ncnc(NC(C)C)c3CC2)c1` showed an INHIBITION of 2.71%.
In the case of `O=C(Nc1cc(C(F)(F)F)c[nH]c1=O)C1CCCNC1` (stereo not given), the INHIBITION is reported as -50.41%.
In the case of `Cc1noc2nc(C3CCN(Cc4ccccn4)CC3)cc(C(F)F)c12`, the INHIBITION is reported as -32.4%.
`N[C@@H]1CCN(Cc2ccccc2CS(=O)(=O)c2ccccc2)C[C@H]1O` showed an INHIBITION of 83.98%.
`CCn1cc2c(n1)CN(Cc1ccncc1)CC2COCC1CC1` (stereo not given) was tested, and the INHIBITION was 14.94%.
With `CC(C)N(CCNC(=O)c1ccc(S(=O)(=O)NC2CC2)cc1)C(C)C` the INHIBITION was 58.12%.
For `Fc1ccc(CNc2ccccc2Cn2cncn2)cc1`, the INHIBITION was 32.93%.
With `CCn1c(NCc2cccnc2)nc2c(C)nn(C)c2c1=O` the INHIBITION was 24.79%.
In the case of `COc1ccc(NC(=O)C2CC2)cc1OCc1cccnc1`, the INHIBITION is reported as 21.24%.
`Cc1ccc(NC(=O)Cn2ccc3c(=O)n(C)ccc32)cc1F` was tested, and the INHIBITION was 41.86%.
With `COc1nc2c(cc1C(=O)N1CC[C@H](CO)[C@@H](O)C1)CCC2` the INHIBITION was 49.02%.
With `Cc1cnc(NC2CCN(CC(=O)Nc3ccccc3)CC2)nc1C` the INHIBITION was 76.82%.
With `COc1ccc(CCNCc2c(C)nn(C)c2N(C)C)cc1OC` the INHIBITION was 7.74%.
`CCCN1CCC(c2nc3ccc(NCc4cccnc4)cn3n2)CC1` gave an INHIBITION of 1.42%.
Compound `Cc1ccc2nc(C3CCN(CC4CC4)CC3)nn2c1` has an INHIBITION of 28.95%.
For `CC(C)OCc1ncn2c1CN(Cc1cccs1)CCC2`, the INHIBITION was 16.22%.
`CN(C)C[C@]12COC[C@H]1CN(C(=O)Cc1ccc3c(c1)OCO3)C2` gave an INHIBITION of -2.21%.
With `Cc1cc(C(=O)N2CCC3(C2)CN(c2ccsc2)C(=O)CN3C)[nH]n1` (stereo not given) the INHIBITION was 13.04%.
`O=C(NC1CCC1)C1CCC2(CN(C(=O)c3ccco3)C2)O1` (stereo not given) gave an INHIBITION of -160.99%.
`Cc1cnc(C)c(Oc2ccc(CN3CCCC3)cc2Cl)n1` was tested, and the INHIBITION was -9.5%.
Work on `CN(Cc1ccc(F)cc1)C(=O)Cn1nc(-c2ccc(F)cc2)oc1=O` yielded an INHIBITION of -10.54%.
With `CN(C(=O)c1ccon1)[C@@H]1CCC[C@@H](Oc2ccccc2)[C@@H]1O` the INHIBITION was 44.9%.
Compound `Cc1noc(C)c1C(=O)N1CC[C@H]2C[C@@H](c3ccncn3)O[C@@H]2C1` has an INHIBITION of 1.42%.
`CCn1nccc1CNC(=O)C1CCCCC1` was tested, and the INHIBITION was -39.57%.
For `CCS(=O)(=O)c1ncc(CN(C)Cc2ccccn2)n1CCOC`, the INHIBITION was -40.94%.
`CCc1nc(CN2CCOC(Cn3cncn3)C2)no1` (stereo not given) was tested, and the INHIBITION was 55.7%.
In the case of `Cc1ccc(-c2nnc(CNCCn3cccn3)o2)cc1`, the INHIBITION is reported as -9.22%.
For `CNC(=O)CN1CCOCC2(CN(CCC(F)(F)F)CCO2)C1` (stereo not given), the INHIBITION was 53.46%.
For `CC(O)CN1CCC(CNCc2ccc(C(N)=O)cc2)CC1` (stereo not given), the INHIBITION was -63.41%.
In the case of `CC1(C)CN(CCC(=O)NCc2cccc(Cl)c2)CC[C@]1(C)O`, the INHIBITION is reported as -70.63%.
`CCCc1nnc(NC(=O)N2CCCC2c2ccncc2)s1` (stereo not given) showed an INHIBITION of -24.78%.
`COc1ccc(C(=O)N2CC[C@@H]3[C@H](CC2)N(C)CCS3(=O)=O)cc1` gave an INHIBITION of -17.39%.
With `O=C(C1CCCN(CCc2ccc3c(c2)CCO3)C1)N1CCCC1` (stereo not given) the INHIBITION was -0.62%.
For `CCn1c(C2CCN(C(=O)c3cc(CC(C)C)on3)CC2)nn(C)c1=O`, the INHIBITION was -5.44%.
In the case of `CSC1(CNC(=O)N(C)Cc2ccc(C)s2)CCOCC1`, the INHIBITION is reported as -18.99%.
In the case of `Cc1c(C(=O)N(C)C)cccc1N(C)S(C)(=O)=O`, the INHIBITION is reported as -0.02%.
Compound `CN(C(=O)c1ccc[nH]1)C1CCC(NC(=O)OC(C)(C)C)CC1` (stereo not given) has an INHIBITION of 48.21%.
`O=c1[nH]c(-c2ccc(Cl)cc2)nc2c1CCNC2` gave an INHIBITION of 57.21%.
`Cc1cnn(CC2CCCN2c2ncnc3sccc23)c1` (stereo not given) showed an INHIBITION of 37.87%.
`COC(CNC(=O)c1ccc(NC(C)=O)cc1)c1cccc(Cl)c1` (stereo not given) gave an INHIBITION of -8.34%.
With `Cc1nc(C2CCCN2C(=O)Cc2ccc3c(c2)OCO3)nc(O)c1C` (stereo not given) the INHIBITION was 22.39%.
`COc1c(Br)c(C(=O)NC2CCCC2)nn1C` gave an INHIBITION of 32.75%.
In the case of `Cc1cc(C(C)NC(=O)c2ccc(O)nc2)c(C)o1` (stereo not given), the INHIBITION is reported as 56.96%.
Work on `Cc1cc(C(=O)N(C)Cc2cccs2)nc(N2CCCC2)n1` yielded an INHIBITION of 50.9%.
`Cc1ncc(CNC(=O)N(C)C2CCN(c3ccccc3)C2=O)s1` (stereo not given) gave an INHIBITION of -16.12%.
In the case of `O=C(CC1COCCN1)N1CCCN(C2Cc3ccccc3C2)CC1` (stereo not given), the INHIBITION is reported as 46.02%.
`Cc1nc(-n2nc(C3CC3)cc2NC(=O)C(C)C)[nH]c(=O)c1C` was tested, and the INHIBITION was 55.52%.
`COc1c(CNCc2ccnc(N(C)C)c2)c(C(C)C)nn1C` was tested, and the INHIBITION was 18.85%.
Work on `Cc1cccc(CN2CCC(n3cc(CCO)nn3)CC2)c1C` yielded an INHIBITION of 55.36%.
`Cc1cccc(CN2CCN(c3nc(CO)cs3)CC2)c1` gave an INHIBITION of 86.36%.
`CCCc1n[nH]c(=O)n1Cc1ccc(OC)cc1` gave an INHIBITION of -13.14%.
`CC(C)Nc1ncccc1C(=O)NC1CC(=O)N(CC(F)(F)F)C1` (stereo not given) showed an INHIBITION of 16.87%.
`Cc1cc(C)n(C2CCCN(C(=O)Cc3cn4ccsc4n3)C2)n1` (stereo not given) showed an INHIBITION of 20.57%.
